# Over roughly 2,900 compounds, “NF-kB SEAP reporter activity, fold change vs agonist alone” has its median near 0.99; the highest 2% begin near 2.6. What follows is part of a selection rich in the highest values, with near analogues and random picks from the rest.
# Tests used:
# RAW-Dual [1] = test: NF-kB SEAP reporter activity, fold change vs agonist alone; cytotoxicity flag (confluency mask): not cytotoxic; higher = enhanced NF-kB activity
# In short: (§1)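 Library stock was pin-tooled at 50 nL into 384-well plates of RAW-Dual macrophages (50,000 cells/well, DMEM), followed 1 h later by a PRR agonist, and the cells were kept at 37 °C, 5% CO2. Supernatant collected after 20 hours was read for IRF by QuantiLuc luminescence and for NF-κB by QuantiBlue absorbance at 620 nm. Reporter activity is fold change over agonist-alone wells, and a well counted as cytotoxic when its IncuCyte confluency was below 70% of agonist controls in both mask sets.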
# RAW-Dual [2] = test: NF-kB SEAP reporter activity, fold change vs agonist alone; higher = enhanced NF-kB activity; conditions: library stock concentration (final ~1000-fold dilution): 10 mM
# In short: as §1
# RAW-Dual [3] = test: NF-kB SEAP reporter activity, fold change vs agonist alone; cytotoxicity flag (confluency mask): cytotoxic (confluency <70% of control); higher = enhanced NF-kB activity
# In short: as §1
# [4] = agonist: ODN 1826 (TLR9) 0.5 ug/mL
# [5] = agonist: Pam2CSK4 (TLR2/6) 0.1 ug/mL
# [6] = agonist: Pam3CSK4 (TLR2/1) 0.1 ug/mL
# [7] = cytotoxicity flag (confluency mask): not cytotoxic, agonist: Imiquimod (TLR7) […]
# [8] = cytotoxicity flag (confluency mask): not cytotoxic, agonist: MPLA (TLR4) […]
# [9] = cytotoxicity flag (confluency mask): cytotoxic (confluency <70% of control), agonist: Imiquimod (TLR7) […]
# [10] = cytotoxicity flag (confluency mask): cytotoxic (confluency <70% of control), agonist: MPLA (TLR4) […]
structure (smiles),measurement,setting,value
N#C/C(C(=O)c1ccc(Cl)cc1Cl)=C1\NC(=O)c2ccccc2N1 (library stock concentration (final ~1000-fold dilution): 10 mM),NF-kB SEAP reporter activity,RAW-Dual [1]; agonist: LPS (TLR4) 0.1 ug/mL,1.13
same,NF-kB SEAP reporter activity,RAW-Dual [1]; [4],0.982
same,NF-kB SEAP reporter activity,RAW-Dual [1]; [5],0.65
same,NF-kB SEAP reporter activity,RAW-Dual [1]; [6],0.693
Oc1ccc(-c2nc(-c3ccc(F)cc3)c(-c3ccncc3)[nH]2)cc1,NF-kB SEAP reporter activity,RAW-Dual [2]; [7],1.92
same,NF-kB SEAP reporter activity,RAW-Dual [2]; [8],1.84
N#C/C(C(=O)c1ccc(Cl)cc1Cl)=C1\NC(=O)c2ccccc2N1,NF-kB SEAP reporter activity,RAW-Dual [2]; [7],0.86
same,NF-kB SEAP reporter activity,RAW-Dual [2]; [8],1.11
COc1ccc(C[C@@H]2c3cc(Oc4cc(C[C@@H]5c6cc(OC)c(OC)cc6CCN5C)ccc4O)c(OC)cc3CCN2C)cc1,NF-kB SEAP reporter activity,RAW-Dual [2]; [7],0.915
same,NF-kB SEAP reporter activity,RAW-Dual [2]; [8],1.09
COc1ccc(C[C@@H]2c3cc(Oc4cc(C[C@@H]5c6cc(OC)c(OC)cc6CCN5C)ccc4O)c(OC)cc3CCN2C)cc1 (library stock concentration (final ~1000-fold dilution): 10 mM),NF-kB SEAP reporter activity,RAW-Dual [1]; agonist: LPS (TLR4) 0.1 ug/mL,1.06
same,NF-kB SEAP reporter activity,RAW-Dual [1]; [4],0.182
same,NF-kB SEAP reporter activity,RAW-Dual [1]; [5],0.121
same,NF-kB SEAP reporter activity,RAW-Dual [1]; [6],0.622
CC1OC(OC2C(Oc3cc(O)c4c(c3)OC(c3ccc(O)cc3)CC4=O)OC(CO)C(O)C2O)C(O)C(O)C1O (configuration not stated) (library stock concentration (final ~1000-fold dilution): 10 mM),NF-kB SEAP reporter activity,RAW-Dual [1]; agonist: LPS (TLR4) 0.1 ug/mL,0.935
same,NF-kB SEAP reporter activity,RAW-Dual [1]; [4],1.04
same,NF-kB SEAP reporter activity,RAW-Dual [1]; [5],1.17
same,NF-kB SEAP reporter activity,RAW-Dual [1]; [6],1.13
CC1OC(OC2C(Oc3cc(O)c4c(c3)OC(c3ccc(O)cc3)CC4=O)OC(CO)C(O)C2O)C(O)C(O)C1O (configuration not stated),NF-kB SEAP reporter activity,RAW-Dual [2]; [7],0.993
same,NF-kB SEAP reporter activity,RAW-Dual [2]; [8],1.05
Oc1ccc(-c2nc(-c3ccc(F)cc3)c(-c3ccncc3)[nH]2)cc1 (library stock concentration (final ~1000-fold dilution): 10 mM),NF-kB SEAP reporter activity,RAW-Dual [1]; agonist: LPS (TLR4) 0.1 ug/mL,2.59
same,NF-kB SEAP reporter activity,RAW-Dual [1]; [4],0.851
same,NF-kB SEAP reporter activity,RAW-Dual [1]; [5],1.01
same,NF-kB SEAP reporter activity,RAW-Dual [1]; [6],1.2
COc1cc2nc(N3CCCN(C)CC3)nc(NC3CCN(Cc4ccccc4)CC3)c2cc1OC.Cl.Cl.Cl (library stock concentration (final ~1000-fold dilution): 10 mM),NF-kB SEAP reporter activity,RAW-Dual [3]; agonist: LPS (TLR4) 0.1 ug/mL,0.248
same,NF-kB SEAP reporter activity,RAW-Dual [3]; [4],0.189
same,NF-kB SEAP reporter activity,RAW-Dual [3]; [5],0.092
same,NF-kB SEAP reporter activity,RAW-Dual [3]; [6],0.13
COc1cc2nc(N3CCCN(C)CC3)nc(NC3CCN(Cc4ccccc4)CC3)c2cc1OC.Cl.Cl.Cl,NF-kB SEAP reporter activity,RAW-Dual [2]; [9],0.133
same,NF-kB SEAP reporter activity,RAW-Dual [2]; [10],0.247
CC(=O)OC1(C(C)=O)CCC2C3C=C(Cl)C4=CC(=O)CCC4(C)C3CCC21C (configuration not stated) (library stock concentration (final ~1000-fold dilution): 10 mM),NF-kB SEAP reporter activity,RAW-Dual [1]; agonist: LPS (TLR4) 0.1 ug/mL,1.21
same,NF-kB SEAP reporter activity,RAW-Dual [1]; [4],1.14
same,NF-kB SEAP reporter activity,RAW-Dual [1]; [5],1.08
same,NF-kB SEAP reporter activity,RAW-Dual [1]; [6],1.16
CC(=O)OC1(C(C)=O)CCC2C3C=C(Cl)C4=CC(=O)CCC4(C)C3CCC21C (configuration not stated),NF-kB SEAP reporter activity,RAW-Dual [2]; [7],1.28
same,NF-kB SEAP reporter activity,RAW-Dual [2]; [8],1.12
Cc1nc(Nc2cnn(C3CCNCC3)c2)nc2c1N(C)C(=O)c1cc3ccccc3cc1N2C (library stock concentration (final ~1000-fold dilution): 10 mM),NF-kB SEAP reporter activity,RAW-Dual [3]; agonist: LPS (TLR4) 0.1 ug/mL,3.03
same,NF-kB SEAP reporter activity,RAW-Dual [3]; [4],0.387
same,NF-kB SEAP reporter activity,RAW-Dual [3]; [5],1.11
same,NF-kB SEAP reporter activity,RAW-Dual [3]; [6],2.25
Cc1ccc(Oc2ccnc3cc(-c4cnn(C5CCNCC5)c4)ccc23)cc1 (library stock concentration (final ~1000-fold dilution): 10 mM),NF-kB SEAP reporter activity,RAW-Dual [3]; agonist: LPS (TLR4) 0.1 ug/mL,0.433
same,NF-kB SEAP reporter activity,RAW-Dual [3]; [4],0.213
same,NF-kB SEAP reporter activity,RAW-Dual [3]; [5],0.181
same,NF-kB SEAP reporter activity,RAW-Dual [3]; [6],0.175
CN1c2ccccc2C(=O)Nc2cnc(Nc3ccc(N4CCC(O)CC4)cc3)nc21 (library stock concentration (final ~1000-fold dilution): 10 mM),NF-kB SEAP reporter activity,RAW-Dual [1]; agonist: LPS (TLR4) 0.1 ug/mL,1.91
same,NF-kB SEAP reporter activity,RAW-Dual [1]; [4],1.18
same,NF-kB SEAP reporter activity,RAW-Dual [1]; [5],0.763
same,NF-kB SEAP reporter activity,RAW-Dual [1]; [6],0.946
Cc1ccc(Oc2ccnc3cc(-c4cnn(C5CCNCC5)c4)ccc23)cc1,NF-kB SEAP reporter activity,RAW-Dual [2]; [9],0.526
same,NF-kB SEAP reporter activity,RAW-Dual [2]; [10],0.922
Cc1nc(Nc2cnn(C3CCNCC3)c2)nc2c1N(C)C(=O)c1cc3ccccc3cc1N2C,NF-kB SEAP reporter activity,RAW-Dual [2]; [9],1.56
same,NF-kB SEAP reporter activity,RAW-Dual [2]; [10],2.88
CN1c2ccccc2C(=O)Nc2cnc(Nc3ccc(N4CCC(O)CC4)cc3)nc21,NF-kB SEAP reporter activity,RAW-Dual [2]; [7],0.788
same,NF-kB SEAP reporter activity,RAW-Dual [2]; [8],1.02
CC1CC(=O)c2c(ccc3c2C(=O)c2cccc(O)c2C3=O)C1 (configuration not stated) (library stock concentration (final ~1000-fold dilution): 10 mM),NF-kB SEAP reporter activity,RAW-Dual [1]; agonist: LPS (TLR4) 0.1 ug/mL,1.64
same,NF-kB SEAP reporter activity,RAW-Dual [1]; [4],1.14
same,NF-kB SEAP reporter activity,RAW-Dual [1]; [5],1.09
same,NF-kB SEAP reporter activity,RAW-Dual [1]; [6],0.991
CC1CC(=O)c2c(ccc3c2C(=O)c2cccc(O)c2C3=O)C1 (configuration not stated),NF-kB SEAP reporter activity,RAW-Dual [2]; [7],1.02
same,NF-kB SEAP reporter activity,RAW-Dual [2]; [8],1.26
CC(NC(=O)C(NC(=O)OCc1ccccc1)C(C)C)C(=O)NC(CC(=O)O)C(=O)CF (configuration not stated),NF-kB SEAP reporter activity,RAW-Dual [2]; [7],0.964
same,NF-kB SEAP reporter activity,RAW-Dual [2]; [8],0.934

# — the supplement of paper PMC10037445
